Results on 51 compounds are retold here after PubChem BioAssay AID504832 (National Center for Advancing Translational Sciences (NCATS), 2011).

Among all 310,000 compounds or so, about 18,000 (5.8%) were called active. Another 22% or so got no clear call; they are omitted. The sample as a whole holds a higher share of actives than the screen did. Values without a mark were called inactive. Calls come from the whole dose curve; as a rule, active = well fitted inhibition curve with a large enough effect; inconclusive = small, poorly fitted or top-dose-only effect, or another doubt; inactive = no such curve, though single readings can be large or run the other way.
% is set by controls: 0 for no effect and ±100 for the full control effect; potency is the fitted concentration of half-maximal effect.

The nature of this assay: Primary qHTS for delayed death inhibitors of the malarial parasite plastid, 48 hour incubation. The conditions noted are these: P. falciparum luciferase growth in erythrocytes; series mostly up to 28.7 µM; activity change, negative = inhibition: at the top concentration. The method, boiled down:
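Read-out is firefly luciferase luminescence from an integrated reporter in P. falciparum, so falling signal marks reduced parasite growth. Infected erythrocytes were at 2% hematocrit and 0.1% parasitemia (final) in Albumax-supplemented RPMI 1640.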
On the technique in general: In qHTS, concentration-response curves come from the screen itself.
`CC(C)CCN(C(=O)c1csnn1)C(C(=O)NC1CCCC1)c1ccccc1` (stereo unspecified): the “activity change, negative = inhibition” value is 5.81%.

As for `COc1cc(OC)c(C(=O)NC2CCCCCC2)cc1OC`, the “activity change, negative = inhibition” value was 0.054%.

As for `CS(=O)(=O)N1CCc2cc(C(=O)Nc3ccccc3Br)ccc21`, the “activity change, negative = inhibition” value was 88.1%.

For `COc1ccc(S(=O)(=O)N2CCOCC2)cc1NC(=O)c1ccc(OCC(C)C)c(OC)c1`, the Potency is 9.28 µM (active).

With `CC(=O)N1CCN(CC(C)(C)NS(=O)(=O)c2ccc(C)cc2)CC1`, the “activity change, negative = inhibition” value was 6.55%.

On to `CCCCCCC(=O)Nc1nc(C)c(-c2csc(Nc3cccc(OC)c3)n2)s1`, for which the Potency is 5.22 µM (active).

Consider `COc1ccc(/C=N\NC(=O)c2sc(N)nc2C)cc1OC`, for which the “activity change, negative = inhibition” value is 12.7%.

As for `CCC(C)NC(=O)CSC1=Nc2ccccc2C2=NC(CCC(=O)NCc3ccco3)C(=O)N12` (stereo unspecified), the “activity change, negative = inhibition” value was 0.708%.

For `Cc1cc(C)c2[nH]c(=O)c(CN(Cc3ccccc3)C(=S)NCCCN(C)C)cc2c1`, the Potency was 13.1 µM (active).

Regarding `CN(C)C(=O)CCC(=O)N1CCCCC1C(=O)Nc1ccc(Oc2ccccc2F)cc1` (stereo unspecified), the “activity change, negative = inhibition” value is 27.6%.

For `CCOC(=O)CNc1nc(Cl)nc(Nc2ccc(OC)cc2OC)n1`, the “activity change, negative = inhibition” value was 122%.

Turning to `COc1ccc(CCN(C(=O)COc2ccccc2)c2nc(-c3ccccc3)cs2)cc1OC`, the Potency was 10.4 µM (active).

For the compound `COCC(=O)N1CCCC(C(=O)c2ccc(C(F)(F)F)cc2)C1` (stereo unspecified), the “activity change, negative = inhibition” value is -0.209%.

For the compound `CCCc1cc(=O)n2[nH]c(C)c(-c3ccc(Cl)cc3)c2n1`, the “activity change, negative = inhibition” value is 11.8%.

Consider `O=C(NC(Cc1ccc(O)cc1)C(=O)O)/C(=C/c1ccccc1)NC(=O)c1ccccc1` (stereo unspecified), for which the “activity change, negative = inhibition” value was 78.7%.

For the compound `Cc1cc(C)c(C#N)c(SCc2ccccc2C(=O)O)n1`, the “activity change, negative = inhibition” value is 31.1%.

Regarding `Cc1ccn2c(=O)c(NC(=O)c3cccc4ccccc34)c(C)nc2c1`, the “activity change, negative = inhibition” value was 9.29%.

In the case of `Cc1ccc(NS(=O)(=O)c2ccc(N/N=C/c3ccccc3OCC(=O)O)c([N+](=O)[O-])c2)c(C)c1`, the Potency is 11.7 µM (active).

For the compound `COc1cc(/C=C/C(=O)O)cc(S(=O)(=O)Nc2ccccc2C(=O)NCCc2ccccc2)c1OC`, the “activity change, negative = inhibition” value is 38.7%.

On to `COc1ccc(Cl)cc1NC(=O)COc1ccc2c(c1)OCO2`, for which the “activity change, negative = inhibition” value was -15.4%.

With `COc1cccc(C(=O)Nc2nnc(S(=O)(=O)N(C)c3ccccc3)s2)c1`, the “activity change, negative = inhibition” value was 3.99%.

Consider `O=S(=O)(NCc1ccc(Cl)cc1Cl)c1cccs1`, for which the “activity change, negative = inhibition” value was 42.9%.

As for `COc1cc(C(=O)NCc2nnc(SCC(=O)c3ccc(Cl)cc3)o2)cc(OC)c1OC`, the “activity change, negative = inhibition” value is 7.45%.

Turning to `Cc1ccc(CCNC(=O)c2ccc3nc4ccccc4c(=O)n3c2)cc1`, the “activity change, negative = inhibition” value is 7.18%.

As to `S=C(NCCCc1ccccc1)Nc1ccc(Br)cc1`, the “activity change, negative = inhibition” value was -6.46%.

Take `O=C(CCC1CCCCC1)Nc1cc(C(F)(F)F)ccc1N1CCOCC1`: the Potency is 11.7 µM (active).

`O=C(CSc1nnnn1C1CCCC1)N1CCCCC1`: the “activity change, negative = inhibition” value was 98.1%.

Take `O=S(=O)(c1ccccc1)N(Cc1cccc(F)c1)c1ccccc1`: the “activity change, negative = inhibition” value is -19.3%.

Turning to `CCCCOc1ccc(-c2ncc(C(=O)OCC)c(N)n2)cc1`, the “activity change, negative = inhibition” value was 158%.

Take `COc1ccccc1CNC(=O)C1CCN(C(=O)[C@@H]2Cc3ccccc3CN2)CC1`: the “activity change, negative = inhibition” value was 18.3%.

Turning to `CC(=O)Nc1ccc(S(=O)(=O)N2CCC(C(=O)N[C@@H](Cc3ccccc3)C(=O)O)CC2)cc1`, the “activity change, negative = inhibition” value was 15.3%.

Regarding `CC(C)(C)NC(=O)NC(=O)COC(=O)Cc1ccc(Cl)cc1Cl`, the “activity change, negative = inhibition” value was 15%.

For `COCCn1cnc2c1c(=O)n(CC(=O)NN)c(=O)n2Cc1ccccc1`, the “activity change, negative = inhibition” value was -4.05%.

`CCOc1ccc2[nH]c(=O)c(CN(CCCO)S(=O)(=O)c3ccc(F)cc3)cc2c1`: the “activity change, negative = inhibition” value was -19%.

For `COc1cc(Cl)ccc1OCc1cc(C(=O)N(C)CCc2c(C)n[nH]c2C)no1`, the “activity change, negative = inhibition” value was -19.3%.

For `CCOc1ccc(CCNC(=O)CCc2nnc3ccc(N4CCCC4)nn23)cc1OCC`, the “activity change, negative = inhibition” value is -17.1%.

In the case of `CCOC(=O)c1ccccc1C(=O)N1CCOCCOCCOCC1`, the “activity change, negative = inhibition” value is 17%.

With `O=C(Cc1ccccc1)Nc1ccc(NC(=O)c2cccnc2)cc1`, the “activity change, negative = inhibition” value was 20%.

In the case of `COc1cc(C(=O)NNC(=O)c2ccc(S(=O)(=O)N3CCCCC3)cc2)cc(OC)c1OC`, the “activity change, negative = inhibition” value was 1.28%.

In the case of `COc1cc([C@H](Cc2ccccc2)NC(C)=O)oc(=O)c1`, the Potency is 9.28 µM (active).

For `Cc1cccc(CN2CCC(CNC(=O)Nc3ccc(F)c(Cl)c3)CC2)c1`, the Potency was 10.4 µM (active).

For `Cc1ccc(NC(=O)CSc2cccc3cccnc23)c(C)c1`, the “activity change, negative = inhibition” value is -28%.

On to `N#CCSc1nn(-c2ccc(F)cc2)c(=S)s1`, for which the Potency is 5.86 µM (active).

On to `CCOc1cc2[nH]c(=O)n(Cc3ccc(C(=O)NCCCN4CCCC4=O)cc3)c(=O)c2cc1OCC`, for which the “activity change, negative = inhibition” value was -6.67%.

With `Cn1c(-c2ccco2)nc2cc3ccccc3cc21`, the “activity change, negative = inhibition” value was 126%.

In the case of `O=C(NCc1ccccc1)C1C(=O)N(Cc2ccccc2)C(=O)C1C1(O)CCCC1` (stereo unspecified), the “activity change, negative = inhibition” value was -29.1%.

`O=c1c(-c2cccc(Cl)c2)c[nH]n1-c1ccccc1`: the Potency was 3.7 µM (active).

Consider `O=C(CSc1nc2ccccc2c(=O)[nH]1)Nc1nc(-c2ccc(Br)cc2)cs1`, for which the “activity change, negative = inhibition” value was 4.63%.

With `COc1ccc(S(=O)(=O)N2CCC(C(=O)N3CCOCC3)CC2)cc1OC`, the “activity change, negative = inhibition” value was 4.87%.

`COc1ccc(S(=O)(=O)n2cnc3ccccc32)c(C)c1`: the “activity change, negative = inhibition” value is -10.4%.

For `CCn1c2ccccc2c2cc(NC(=O)COC(=O)c3cc(S(=O)(=O)N4CCCCC4)ccc3Cl)ccc21`, the “activity change, negative = inhibition” value was 32.1%.
